PubChem BioAssay (NCI)
The panel holds about 83,000 compounds, 20% with a hit somewhere; the sample as a whole holds those more often.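 A percent growth of 40 corresponds to 60% growth inhibition; 0 means no net growth; -100 means all cells died. Active threshold: below 10.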

Tests used:
Test in all cases: NCI-60 one-dose screen, 48 h (100 = growth as untreated, 0 = no growth, -100 = all killed)
Settings in all cases: 10 µM unless noted
NCI-H23 lung = tested on: NCI-H23 lung
NCI-H226 lung = tested on: NCI-H226 lung
NCI-H322M lung = tested on: NCI-H322M lung
HOP-62 NSCLC = tested on: HOP-62 NSCLC
NCI-H460 lung = tested on: NCI-H460 lung
HOP-92 NSCLC = tested on: HOP-92 NSCLC
NCI-H522 lung = tested on: NCI-H522 lung
A549/ATCC NSCLC = tested on: A549/ATCC NSCLC
786-0 renal = tested on: 786-0 renal
COLO 205 colon = tested on: COLO 205 colon
DU-145 prostate = tested on: DU-145 prostate
K-562 leukemia = tested on: K-562 leukemia
MALME-3M melanoma = tested on: MALME-3M melanoma
MDA-MB-231 breast = tested on: MDA-MB-231 breast
RXF 393 renal = tested on: RXF 393 renal
SF-268 CNS = tested on: SF-268 CNS
SF-295 CNS = tested on: SF-295 CNS
SF-539 CNS = tested on: SF-539 CNS
UACC-257 melanoma = tested on: UACC-257 melanoma
M14 melanoma = tested on: M14 melanoma

Measured: growth

Cc1ccc(S(=O)(=O)CCCl)cc1
inactive: NCI-H23 lung 102% | NCI-H226 lung 108% | NCI-H322M lung 128% | HOP-62 NSCLC 112% | NCI-H460 lung 105% | HOP-92 NSCLC 76.1% | NCI-H522 lung 113% | A549/ATCC NSCLC 89.5% | 786-0 renal 108% | COLO 205 colon 120% | DU-145 prostate 112% | K-562 leukemia 95.6% | MALME-3M melanoma 117% | MDA-MB-231 breast 117% | RXF 393 renal 100% | SF-268 CNS 93.8% | SF-295 CNS 111% | SF-539 CNS 100% | UACC-257 melanoma 100% | M14 melanoma 104%

CN1CCN(C(=S)S)CC1
inactive: NCI-H23 lung 104% | NCI-H226 lung 109% | NCI-H322M lung 129% | HOP-62 NSCLC 108% | NCI-H460 lung 116% | HOP-92 NSCLC 104% | NCI-H522 lung 94.5% | A549/ATCC NSCLC 94% | 786-0 renal 105% | COLO 205 colon 80.9% | DU-145 prostate 102% | K-562 leukemia 73.5% | MALME-3M melanoma 143% | MDA-MB-231 breast 106% | RXF 393 renal 130% | SF-268 CNS 102% | SF-295 CNS 127% | SF-539 CNS 104% | UACC-257 melanoma 105% | M14 melanoma 105%

S=C(NCc1ccccc1)N1CCC(CCCC2CCN(C(=S)NCc3ccccc3)CC2)CC1
inactive: NCI-H23 lung 90% | NCI-H226 lung 91.4% | NCI-H322M lung 118% | HOP-62 NSCLC 97.2% | NCI-H460 lung 106% | HOP-92 NSCLC 77.5% | NCI-H522 lung 80.2% | A549/ATCC NSCLC 95.5% | 786-0 renal 101% | COLO 205 colon 110% | DU-145 prostate 105% | K-562 leukemia 69.9% | MALME-3M melanoma 104% | MDA-MB-231 breast 99.2% | RXF 393 renal 107% | SF-268 CNS 93% | SF-295 CNS 97.7% | SF-539 CNS 99.1% | UACC-257 melanoma 100% | M14 melanoma 100%

Cc1ccc(O)c(N)c1
inactive: NCI-H23 lung 121% | NCI-H226 lung 97% | NCI-H322M lung 98.1% | HOP-62 NSCLC 132% | NCI-H460 lung 103% | HOP-92 NSCLC 126% | NCI-H522 lung 70.6% | A549/ATCC NSCLC 98.7% | 786-0 renal 115% | COLO 205 colon 117% | DU-145 prostate 122% | K-562 leukemia 113% | MALME-3M melanoma 103% | MDA-MB-231 breast 92.8% | RXF 393 renal 117% | SF-268 CNS 112% | SF-295 CNS 131% | SF-539 CNS 103% | UACC-257 melanoma 111% | M14 melanoma 108%

CCC12OC(COc3ccccc3)CN1CCN2c1ccccc1 (stereo not given)
inactive: NCI-H23 lung 98.2% [100 µM] | NCI-H226 lung 93.8% [100 µM] | NCI-H322M lung 93.3% [100 µM] | HOP-62 NSCLC 98.9% [100 µM] | NCI-H460 lung 106% [100 µM] | HOP-92 NSCLC 96.9% [100 µM] | NCI-H522 lung 87.6% [100 µM] | A549/ATCC NSCLC 94.1% [100 µM] | 786-0 renal 96.6% [100 µM] | COLO 205 colon 118% [100 µM] | DU-145 prostate 106% [100 µM] | K-562 leukemia 93.1% [100 µM] | MALME-3M melanoma 98.4% [100 µM] | MDA-MB-231 breast 88.8% [100 µM] | RXF 393 renal 99.9% [100 µM] | SF-268 CNS 92.2% [100 µM] | SF-295 CNS 105% [100 µM] | SF-539 CNS 95.9% [100 µM] | UACC-257 melanoma 95.8% [100 µM] | M14 melanoma 103% [100 µM]

C=CCc1cc(OC)c(OC)c(OC)c1
inactive: NCI-H23 lung 95.6% | NCI-H226 lung 104% | NCI-H322M lung 117% | HOP-62 NSCLC 104% | NCI-H460 lung 97.1% | HOP-92 NSCLC 108% | NCI-H522 lung 101% | A549/ATCC NSCLC 96.2% | 786-0 renal 108% | COLO 205 colon 108% | DU-145 prostate 102% | K-562 leukemia 105% | MALME-3M melanoma 109% | MDA-MB-231 breast 99% | RXF 393 renal 103% | SF-268 CNS 95.3% | SF-295 CNS 113% | SF-539 CNS 114% | UACC-257 melanoma 99.1% | M14 melanoma 103%

CCOS(=O)(=O)c1ccc([N+](=O)[O-])cc1
inactive: NCI-H23 lung 101% | NCI-H226 lung 101% | NCI-H322M lung 102% | HOP-62 NSCLC 100% | NCI-H460 lung 107% | HOP-92 NSCLC 99.4% | NCI-H522 lung 94.3% | A549/ATCC NSCLC 86.1% | 786-0 renal 107% | COLO 205 colon 109% | DU-145 prostate 108% | K-562 leukemia 99.2% | MALME-3M melanoma 113% | MDA-MB-231 breast 106% | RXF 393 renal 120% | SF-268 CNS 103% | SF-295 CNS 101% | SF-539 CNS 102% | UACC-257 melanoma 94.5% | M14 melanoma 105%

COc1ccc(Nc2cc(Cl)ccc2C(=O)O)cn1
inactive: NCI-H23 lung 102% | NCI-H226 lung 103% | NCI-H322M lung 128% | HOP-62 NSCLC 111% | NCI-H460 lung 113% | HOP-92 NSCLC 101% | NCI-H522 lung 100% | A549/ATCC NSCLC 103% | 786-0 renal 111% | COLO 205 colon 103% | DU-145 prostate 110% | K-562 leukemia 100% | MALME-3M melanoma 157% | MDA-MB-231 breast 109% | RXF 393 renal 126% | SF-268 CNS 103% | SF-295 CNS 138% | SF-539 CNS 105% | UACC-257 melanoma 40.3% | M14 melanoma 102%

Cc1cccc(-[n+]2noc(N)n2)c1
inactive: NCI-H23 lung 85.5% | NCI-H226 lung 80.8% | NCI-H322M lung 87.7% | HOP-62 NSCLC 87.3% | NCI-H460 lung 80.9% | HOP-92 NSCLC 65% | NCI-H522 lung 50.9% | A549/ATCC NSCLC 102% | 786-0 renal 93.8% | COLO 205 colon 95.7% | DU-145 prostate 75.4% | K-562 leukemia 20.2% | MALME-3M melanoma 86.4% | MDA-MB-231 breast 53.7% | RXF 393 renal 99.1% | SF-268 CNS 81.9% | SF-295 CNS 84.5% | SF-539 CNS 91.6% | UACC-257 melanoma 95.2% | M14 melanoma 88.4%

O=[n+]1ccn([O-])c2ccccc21
inactive: NCI-H23 lung 96% | NCI-H226 lung 89.8% | NCI-H322M lung 104% | HOP-62 NSCLC 95% | NCI-H460 lung 102% | HOP-92 NSCLC 78.6% | NCI-H522 lung 118% | A549/ATCC NSCLC 113% | 786-0 renal 103% | COLO 205 colon 100% | DU-145 prostate 105% | K-562 leukemia 109% | MALME-3M melanoma 98.3% | MDA-MB-231 breast 94.6% | RXF 393 renal 89.5% | SF-268 CNS 95.8% | SF-295 CNS 107% | SF-539 CNS 99.1% | UACC-257 melanoma 133% | M14 melanoma 96.7%

OCC1CCC(O)C(CO)N1 (stereo not given)
inactive: NCI-H23 lung 110% | NCI-H226 lung 104% | NCI-H322M lung 113% | HOP-62 NSCLC 101% | NCI-H460 lung 107% | HOP-92 NSCLC 119% | NCI-H522 lung 103% | A549/ATCC NSCLC 94.2% | 786-0 renal 109% | COLO 205 colon 95% | DU-145 prostate 113% | K-562 leukemia 116% | MALME-3M melanoma 106% | MDA-MB-231 breast 106% | RXF 393 renal 107% | SF-268 CNS 106% | SF-295 CNS 91% | SF-539 CNS 87.9% | UACC-257 melanoma 110% | M14 melanoma 96.5%

CC(=O)c1cccc(N(C)S(=O)(=O)c2ccc(C)cc2)c1
inactive: NCI-H23 lung 93% | NCI-H226 lung 95.7% | NCI-H322M lung 90.4% | HOP-62 NSCLC 92.8% | NCI-H460 lung 104% | HOP-92 NSCLC 72.3% | NCI-H522 lung 82.9% | A549/ATCC NSCLC 95.9% | 786-0 renal 94% | COLO 205 colon 116% | DU-145 prostate 98.2% | K-562 leukemia 47.8% | MALME-3M melanoma 84% | MDA-MB-231 breast 93.1% | RXF 393 renal 116% | SF-268 CNS 93% | SF-295 CNS 93.2% | SF-539 CNS 79.1% | UACC-257 melanoma 94.7% | M14 melanoma 77.6%

Cc1ccc(N2C(=O)c3cccc4c(N)c(S(=O)(=O)O)cc(c34)C2=O)cc1
inactive: NCI-H23 lung 95.7% | NCI-H226 lung 89.7% | NCI-H322M lung 114% | HOP-62 NSCLC 107% | NCI-H460 lung 104% | HOP-92 NSCLC 86.1% | NCI-H522 lung 84.5% | A549/ATCC NSCLC 104% | 786-0 renal 104% | COLO 205 colon 109% | DU-145 prostate 120% | K-562 leukemia 103% | MALME-3M melanoma 135% | MDA-MB-231 breast 106% | RXF 393 renal 111% | SF-268 CNS 108% | SF-295 CNS 129% | SF-539 CNS 107% | UACC-257 melanoma 114% | M14 melanoma 111%

O=S(=O)(O)C(C(I)I)S(=O)(=O)O
inactive: NCI-H23 lung 95.4% | NCI-H226 lung 98.7% | NCI-H322M lung 107% | HOP-62 NSCLC 109% | NCI-H460 lung 105% | HOP-92 NSCLC 106% | NCI-H522 lung 108% | A549/ATCC NSCLC 104% | 786-0 renal 110% | COLO 205 colon 110% | DU-145 prostate 106% | K-562 leukemia 105% | MALME-3M melanoma 107% | MDA-MB-231 breast 126% | RXF 393 renal 104% | SF-268 CNS 100% | SF-295 CNS 113% | SF-539 CNS 99.8% | UACC-257 melanoma 102% | M14 melanoma 109%

Nc1ccc2c(c1)Cc1cc(N)c(N)cc1-2
inactive: NCI-H23 lung 86.2% | NCI-H226 lung 95.4% | NCI-H322M lung 92% | HOP-62 NSCLC 95% | NCI-H460 lung 95.9% | HOP-92 NSCLC 101% | NCI-H522 lung 74.6% | A549/ATCC NSCLC 77.9% | 786-0 renal 107% | COLO 205 colon 103% | DU-145 prostate 108% | K-562 leukemia 97.3% | MALME-3M melanoma 95.8% | MDA-MB-231 breast 84% | RXF 393 renal 97.3% | SF-268 CNS 104% | SF-295 CNS 106% | SF-539 CNS 109% | UACC-257 melanoma 81% | M14 melanoma 102%
